Screening results (PubChem)
Akt phos inh: inhibitors of Akt phosphorylation | Neuro2A IGF-stimulated pAkt S473 HTRF, 20 min; active compounds read low | activity change, % for hits at 50 µM | hit rate 0.32% among 360,000; in the data active means activity change below about -80%; inconclusive means mostly about -51% to -80%; further: on the % scale 0 is the no-effect control and ±100 the full control effect
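Neuro2A cells in DMEM with 0.5% FBS, overnight at 37 deg C, given compound at single 50 µM final, then IGF (6 nM final) for 20 min at 37 deg C. Lysed; phospho-Akt Ser473 by HTRF after 24 h, 665/615 ratio.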
12-LOX inh: blocks human arachidonate 12S-lipoxygenase. Potency, µM (series often up to 108 µM), for the others: at the top dose activity change, negative = inhibition, most hits filed as inhibitors. purified 12hLO, xylenol orange hydroperoxide absorbance. AID 1671190. P18054. hit rate 1.1% among 580,000; further: potency means the concentration at half of the fitted maximal effect; on the % scale 0 is the no-effect control and ±100 the full control effect
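Hydroperoxide product was detected by ferrous iron/xylenol orange as the 573 to 405 nm absorbance ratio. Arachidonic acid at 40 uM (final) was turned over for 30 min at room temperature by 150 nM human 12hLO, pH 7.0 Hepes buffer, after 15 min compound preincubation.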
Vif-APOBEC3F blk: blocks the Vif interaction with APOBEC3F; hit rate 0.2% among 390,000; AID 602313; HeLa A3F-eYFP + Vif (tagged APOBEC3F with the HIV-1 protein that degrades it), YFP fluorescence increase; Potency, µM (series often up to 46.1 µM), for inactives: at the top dose activity, negative = active; further: potency means the concentration at half of the fitted maximal effect; % of control where 0% means no effect; nearly all actives have a fitted effect of over 65% in size
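HeLa cells stably expressing A3F-eYFP plus Vif, plated and incubated overnight at 37 deg C, then exposed to compounds overnight at 37 deg C. Blocked degradation read as raised yellow fluorescence (Ex 488/Em 500-530).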
PTAP TSG101 blk: blocks PTAP/TSG101 interaction to inhibit HIV-1 budding; Fluorescence polarization, FITC-PTAP peptide / Tsg101 binding; Potency, µM (doses to about 115 µM), for inactives: at the highest dose activity change, negative = inhibition, hits mostly inhibitors; 340,000 tested, under 10 active; Q99816; active means well fitted inhibition curve with a large enough effect in the main read-out, with a control signal flat, not every such curve was filed as active; inconclusive means small, poorly fitted or top-dose-only effect, or effect the other way, or a change in a side signal; inactive means no such curve, though single readings can be large or run the other way; further: potency means the concentration at half of the fitted maximal effect; % of control where 0% means no effect
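Fluorescence anisotropy tracks displacement of a FITC-tagged PTAP peptide (50 nM) from the Tsg101 binding domain (10 uM), following a 20 min room-temperature incubation at pH 7.5.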
Vif-A3G inh: blocks the Vif interaction with human APOBEC3G | hit rate 0.076% among 410,000 | HeLa A3G-eYFP + Vif (tagged APOBEC3G with the HIV-1 protein that degrades it), YFP fluorescence, overnight | Q9HC16 | Potency, µM (series often up to 46.1 µM), without a hit: top-dose activity, negative = active, actives largely listed as inhibitors | AID 602310; further: potency means the concentration at half of the fitted maximal effect; on the % scale 0 is the no-effect control and ±100 the full control effect; nearly all actives have a fitted effect of over 60% in size
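HeLa cells stably expressing Vif and C-terminally eYFP-tagged A3G, seeded overnight at 37 deg C, then exposed to compound by pintool overnight at 37 deg C. Rise in yellow fluorescence (Ex 488/Em 500-530, Acumen) marks blocked Vif-driven A3G degradation.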
S-ASM inh: human S-ASM enzyme inhibition. P17405. placental ASM, HMU-PC fluorogenic substrate, 60 min. Potency, µM (series often up to 57.5 µM), inactives show top-dose activity change, negative = inhibition, usual class: inhibitors. hit rate 0.006% among 340,000. AID 504937; further: potency means the concentration at half of the fitted maximal effect
Target sequence (P17405 47-631 limits assumed): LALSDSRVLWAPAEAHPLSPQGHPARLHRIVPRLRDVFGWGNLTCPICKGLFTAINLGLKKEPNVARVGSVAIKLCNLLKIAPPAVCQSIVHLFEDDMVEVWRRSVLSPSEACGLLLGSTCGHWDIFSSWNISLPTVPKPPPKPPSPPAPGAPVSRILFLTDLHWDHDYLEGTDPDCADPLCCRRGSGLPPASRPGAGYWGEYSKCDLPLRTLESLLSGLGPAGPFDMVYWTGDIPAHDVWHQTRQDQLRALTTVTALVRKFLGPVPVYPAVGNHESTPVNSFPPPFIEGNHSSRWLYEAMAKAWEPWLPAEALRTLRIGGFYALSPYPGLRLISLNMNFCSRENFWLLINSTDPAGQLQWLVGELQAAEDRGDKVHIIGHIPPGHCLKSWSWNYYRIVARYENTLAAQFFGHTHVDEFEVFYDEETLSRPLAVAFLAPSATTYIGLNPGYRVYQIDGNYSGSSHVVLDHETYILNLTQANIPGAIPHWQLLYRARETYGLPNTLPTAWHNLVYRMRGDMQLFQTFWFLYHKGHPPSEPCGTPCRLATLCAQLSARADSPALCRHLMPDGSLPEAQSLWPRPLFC
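Fluorogenic HMU-PC substrate (9 uM final) is turned over by placental ASM in 60 min at 37 C after a 10 min compound preincubation. Reaction ended by alkaline stop (pH 10), with fluorescence read at 386/447 nm.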
An asterisk follows results filed as active; ! = not active in a repeat; [ ] = another dose, or the depositor's remark. Only some compounds are listed: those with a hit (about 1.4% of all), similar ones and a draw of the others. Unless noted, the call rests on the fitted dose curve; in most records, active means well fitted curve in the direction sought with a large enough effect; inconclusive means small, poorly fitted or top-dose-only effect, or another doubt; inactive means no such curve, though single readings can be large; an effect the other way counts as inactive or inconclusive.

For Cc1c(CN(C)C(=O)Cn2nc(C(F)(F)F)c(Cl)c2C)cnn1C the results were 12-LOX inh 12%.
C(=N\Nc1nc(N2CCOCC2)nc(N2CCOCC2)n1)/c1cccnc1 was read as Akt phos inh -82%*, 12-LOX inh -8%, Vif-APOBEC3F blk -2%, PTAP TSG101 blk -3%, Vif-A3G inh 1% and S-ASM inh -1%.
N#C/C(=C/c1c[nH]c2ccccc12)C(=O)N1CCCC1 was read as 12-LOX inh 10%.
O=c1[nH]c(=O)n(Cc2ccccc2)c2c1C(C(F)(F)F)(C(F)(F)F)N=C(c1cccs1)N2 was read as 12-LOX inh -7%.
`O=C(O)c1ccc(-c2ccc(Cl)c(Cl)c2)cc1F` gave 12-LOX inh -25%.
Screening O=C(C1CCCCC1)N1CCC2(CC1)NC(=O)N(c1cccc(F)c1)N2 returned 12-LOX inh 1.4µM*.
`COc1ccc(CNC(=O)CCc2ncc(-c3ccc(C)cc3)o2)cc1` gave 12-LOX inh 77%.
Screening CCCCOC(=O)CSc1n[nH]c(=O)[nH]c1=O returned Akt phos inh -124%*, 12-LOX inh 4%, Vif-APOBEC3F blk 6%, PTAP TSG101 blk -5%, Vif-A3G inh 4% and S-ASM inh 4%.
For Cc1ccc(NC(=S)N/C(=N/S(=O)(=O)c2ccccc2)c2ccccc2)cc1 the results were Akt phos inh inactive, 12-LOX inh 35µM*!, Vif-APOBEC3F blk -23%, PTAP TSG101 blk 0%, Vif-A3G inh -1% and S-ASM inh 2%.
C/C(=N\NC(=S)Nc1c(C)cccc1C)c1ccc(OC(F)F)cc1 was read as Akt phos inh inactive, 12-LOX inh 35µM*, Vif-APOBEC3F blk inconclusive, PTAP TSG101 blk -1%, Vif-A3G inh -1% and S-ASM inh 0%.
Screening O=[N+]([O-])c1cccc(/C=N/Nc2nccnc2Cl)c1 returned Akt phos inh -83%*, 12-LOX inh 0%, Vif-APOBEC3F blk -11%, PTAP TSG101 blk -3%, Vif-A3G inh 2% and S-ASM inh -3%.
Screening CCOc1ccccc1C1C(C#N)=C(SCC(=O)Nc2ccc(C)cc2)NC2=C1C(=O)CCC2 (stereo unspecified) returned 12-LOX inh -17%.
For CC(C)CC(=O)N(c1ccc(Br)cc1)C1C=CS(=O)(=O)C1 (stereo unspecified) the results were 12-LOX inh 17%.
Screening Cc1ccc(N(Cc2cc(=O)[nH]c3ccccc23)C(=O)c2ccco2)cc1 returned Akt phos inh -119%*, 12-LOX inh inconclusive, Vif-APOBEC3F blk -3%, PTAP TSG101 blk -2%, Vif-A3G inh 0% and S-ASM inh 2%.
For Cc1ccc(Cn2c(CCCOc3ccc(Cl)cc3Cl)n[nH]c2=S)cc1 the results were 12-LOX inh 16µM*.
CC(=O)Nc1ccc(-c2nc(N3CCCC3)sc2C)cc1 was read as 12-LOX inh 5.6µM*.
CC(C)CCNC(=S)NCc1ccco1 was read as 12-LOX inh 32µM*.
For CC(C)c1ccc(CN(C(=O)Cc2n[nH]c(=O)c3ccccc23)C2CC2)cc1 the results were 12-LOX inh 28%.
Screening CCCC(=O)N1CCC(C(=O)O)CC1 returned 12-LOX inh -42%.
COc1ccc(OC)c(NC(=O)c2cc(-c3cc(C)c(C)cc3O)n[nH]2)c1 was read as Akt phos inh inactive, 12-LOX inh 24%, Vif-APOBEC3F blk inconclusive, PTAP TSG101 blk 0%, Vif-A3G inh -13% and S-ASM inh 1%.
COc1ccc(OCCC(=O)OCC(=O)NCc2ccco2)cc1 was read as Akt phos inh inactive, 12-LOX inh 37%, Vif-APOBEC3F blk -2%, PTAP TSG101 blk 0%, Vif-A3G inh 0% and S-ASM inh -7%.
For COc1ccc(OC)c(S(=O)(=O)CC(=O)c2cc3ccc(OC)cc3oc2=O)c1 the results were Akt phos inh inactive, Vif-APOBEC3F blk 12%, PTAP TSG101 blk -1%, Vif-A3G inh 0% and S-ASM inh 4%.
For Cc1[nH][nH]c(=O)c1C(c1c(C)[nH][nH]c1=O)c1cn(Cc2ccccc2Cl)c2ccccc12 the results were Akt phos inh inactive, 12-LOX inh inconclusive, Vif-APOBEC3F blk -8%, PTAP TSG101 blk -6%, Vif-A3G inh 11µM* and S-ASM inh -5%.
For C=CCN1C=CC(=C/C=C(/C#N)C(=O)OCC)C=C1 the results were Akt phos inh inactive, 12-LOX inh 0%[57.4 µM], Vif-APOBEC3F blk 11µM*, PTAP TSG101 blk inconclusive, Vif-A3G inh inconclusive and S-ASM inh -23%.
Screening CC(C)CN1C(=O)CO[C@H](c2ccc(NC(=O)C(C)C)cc2)[C@H]1CO returned 12-LOX inh 86%[176 µM].
Screening CCN(CC)CCCNc1ccc2ncn3c4ccc(O)cc4c(=O)c1c23 returned Akt phos inh inactive, 12-LOX inh inconclusive, Vif-APOBEC3F blk 22µM*, PTAP TSG101 blk inconclusive, Vif-A3G inh inconclusive and S-ASM inh 0%.
Screening O=C(CCl)N1c2ccccc2Sc2c1ccc1ccccc21 returned Akt phos inh inactive, 12-LOX inh 35µM*, Vif-APOBEC3F blk -12%, PTAP TSG101 blk -1%, Vif-A3G inh -25% and S-ASM inh -9%.
Screening CNC(=O)[C@@H](c1ccccc1F)N1CCC[C@H]1C(=O)NC1CC1 returned 12-LOX inh 25µM*.
For CN(C)c1ccc(/C=C/c2nc3ccccc3s2)cc1 the results were Akt phos inh inactive, 12-LOX inh 14%, Vif-APOBEC3F blk inconclusive, PTAP TSG101 blk 1%, Vif-A3G inh inconclusive and S-ASM inh 70%.
O=C(Nc1ccc2nc(SCc3ccc(Br)cc3)sc2c1)C1CCCCC1 was read as 12-LOX inh -3%.
